Inconclusive results are not listed. Calls of active or inactive are those of the source. Unless noted, calls follow the shape of the dose curve; as a rule, active = well fitted curve in the direction sought with a large enough effect in the repeat runs; inconclusive = weak or mixed curves; inactive = no such curve, though single readings can be large; an effect the other way counts as inactive or inconclusive.
Legend:
[1] = qHTS assay to identify small molecule agonists of the hypoxia (HIF-1) signaling pathway - cell viability counter screen (AID 1224844; calls by dose curve; also: nearly all actives have a fitted effect of over 50% in size)
Summary of the method: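 Multiplexed with the HRE beta-lactamase assay, this viability read used CellTiter-Glo luminescence (30 min, RT) on HRE-bla ME-180 cells treated 17 hrs with compounds in 0.5% dialyzed FBS medium.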

[2] = qHTS assay to identify small molecule agonists of H2AX (AID 1224845; active = well fitted activation curve with a large enough effect in the signal ratio in the repeat runs, not every such curve was filed as active; the % refers to the signal ratio)
Summary of the method: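 Wild-type CHO-K1 cells, plated overnight, exposed 3hr at 37C to 15 concentrations (0.76% DMSO final). Lysed, then HTRF anti-pH2AX (S139) cryptate and anti-H2AX-d2 antibodies, 24 hr room temperature; 665/620 nm emission read.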

[3] = qHTS assay to identify small molecule agonists of the hypoxia (HIF-1) signaling pathway (AID 1224846; active = well fitted activation curve with a large enough effect in the signal ratio in the repeat runs, not every such curve was filed as active; the % refers to the signal ratio)
Summary of the method: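 Hypoxia-pathway activation was scored as increased beta-lactamase from an HRE-controlled reporter in ME-180 cells; plated at 2,000 cells per well with 0.5% dialyzed FBS, they were exposed 17 hrs to compounds and then given CCF4-AM.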

[4] = qHTS assay to identify small molecule agonists of H2AX - cell viability counter screen (AID 1224847; calls by dose curve; also: top concentration of the series differs between compounds; nearly all actives have a fitted effect of over 30% in size)
Summary of the method: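 CHO-K1 wt, 1000 cells/well, o/n 37C; cpds 15 conc, 3 h 37C, 0.76% DMSO; CellTiter-Glo, 30 min RT, luminescence.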

[5] = qHTS RealTime-Glo MT Cell Viability Assay in HepG2 cells - 24 hour (AID 1224867); also: nearly all actives have a fitted effect of over 50% in size
Summary of the method: (§1)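 HepG2 suspension premixed with RealTime-Glo reagents is plated at 600 cells per well and left 5 h at 37 C/5% CO2. Compounds in DMSO then go in, and bioluminescence reflecting viable cell number is recorded over 40 h.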

[6] = qHTS RealTime-Glo MT Cell Viability Assay in HEK293 cells - 32 hour (AID 1224868); also: nearly all actives have a fitted effect of over 50% in size; also: potency is read from the fitted curve at half-maximal effect
Summary of the method: (§2)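 Reads taken at 0, 8, 16, 24, 32 and 40 h from the same wells. HEK293 cells (600/well) carried RealTime-Glo reagents from seeding, with compound added after a 5 h settle at 37 C.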

[7] = A CellTox Green Cytotoxicity Assay to monitor cytotoxicity in HEK293 cells - 0 hour (AID 1224869); also: nearly all actives have a fitted effect of over 50% in size
Summary of the method: (§3)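 Seeding of HEK293 cells together with cytotoxicity dye preceded a 5 h incubation at 37 C/5% CO2. Test compounds in DMSO were then added and fluorescence monitored across 40 h.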

[8] = qHTS RealTime-Glo MT Cell Viability Assay in HepG2 cells - 40 hour (AID 1224870); also: nearly all actives have a fitted effect of over 50% in size
Summary of the method: (§4)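 HepG2 cells (600/well) mixed with RealTime-Glo MT reagent, settled 5 h at 37 C/5% CO2 before compound addition. Nonlytic NanoLuc luminescence from viable-cell prosubstrate reduction read repeatedly during 40 h treatment at 37 C.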

[9] = A CellTox Green Cytotoxicity Assay to monitor cytotoxicity in HEK293 cells - 40 hour (AID 1224871); also: nearly all actives have a fitted effect of over 45% in size
Summary of the method: as §3

[10] = qHTS RealTime-Glo MT Cell Viability Assay in HEK293 cells - 16 hour (AID 1224872); also: nearly all actives have a fitted effect of over 50% in size; also: potency is read from the fitted curve at half-maximal effect
Summary of the method: as §2

[11] = qHTS RealTime-Glo MT Cell Viability Assay in HEK293 cells - 40 hour (AID 1224874); conditions: RealTime-Glo luminescence; max response: stronger effect = lower value; also: nearly all actives have a fitted effect of over 50% in size; also: potency is read from the fitted curve at half-maximal effect
Summary of the method: (§5)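 Tox21 screen in HEK293 using RealTime-Glo MT chemistry, with cells and reagent co-dispensed. Luminescence proportional to viable cell number was captured at intervals during 40 h compound exposure at 37 C.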

[12] = A CellTox Green Cytotoxicity Assay to monitor cytotoxicity in HEK293 cells - 24 hour (AID 1224875); also: nearly all actives have a fitted effect of over 45% in size
Summary of the method: as §3

[13] = A CellTox Green Cytotoxicity Assay to monitor cytotoxicity in HepG2 cells - 16 hour (AID 1224876); also: nearly all actives have a fitted effect of over 45% in size
Summary of the method: (§6)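 Nonlytic assay: viable cells exclude the dye, so fluorescence scales with cell death. HepG2 at 600 cells/well, compounds added after 5 h, signal read across 40 h.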

[14] = qHTS RealTime-Glo MT Cell Viability Assay in HepG2 cells - 32 hour (AID 1224877); also: nearly all actives have a fitted effect of over 55% in size
Summary of the method: as §1

[15] = A CellTox Green Cytotoxicity Assay to monitor cytotoxicity in HepG2 cells - 24 hour (AID 1224878); also: nearly all actives have a fitted effect of over 45% in size
Summary of the method: as §6

[16] = A CellTox Green Cytotoxicity Assay to monitor cytotoxicity in HepG2 cells - 40 hour (AID 1224879); also: nearly all actives have a fitted effect of over 40% in size
Summary of the method: as §6

[17] = qHTS RealTime-Glo MT Cell Viability Assay in HEK293 cells - 0 hour (AID 1224880)
Summary of the method: as §5

[18] = qHTS RealTime-Glo MT Cell Viability Assay in HepG2 cells - 8 hour (AID 1224873); also: nearly all actives have a fitted effect of over 55% in size
Summary of the method: as §4

[19] = qHTS assay to identify small molecule antagonists of the estrogen related receptor (ERR) signaling pathway from Tox21 library (AID 1224848); also: nearly all actives have a fitted effect of over 50% in size
Summary of the method: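 ERR reporter cell line (from NTP) seeded 2,000 cells/well, rested 6 h at 37 C/5% CO2, then pin-dosed with compounds in DMSO. After 18 h at 37 C, ONE-Glo added; luminescence read after 30 min at room temperature.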

[20] = qHTS assay to identify small molecule agonists of the estrogen related receptor (ERR) signaling pathway from Tox21 library (AID 1224849; calls by dose curve; also: nearly all actives have a fitted effect of over 15% in size); conditions: ERR reporter cell line, ONE-Glo luciferase, 18 h; at 92.4 µM (top of the series) unless noted
Summary of the method: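 Six hours post-seeding at 37 C/5% CO2, ERR cells receive DMSO-solubilised compounds; after 18 h at 37 C, ONE-Glo reagent is applied and luminescence recorded.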
% is scaled to controls: 0 for no effect and ±100 for the full control effect.

CC1=CCC(C(C)C)=CC1
inactive: outcome [1] | outcome [2] | outcome [3] | Potency [4] | outcome [5] | Potency [6] | outcome [7] | outcome [8] | Potency [9] | Potency [10] | max response [11] -3.87% | outcome [12] | outcome [13] | outcome [14] | outcome [15] | Potency [16] | Potency [17]

C[C@H](N)[C@H](O)c1cccc(O)c1
inactive: outcome [1] | outcome [2] | outcome [3] | Potency [4] | outcome [5] | Potency [6] | outcome [7] | outcome [8] | Potency [9] | Potency [10] | outcome [18] | max response [11] -0.629% | outcome [12] | outcome [13] | outcome [14] | outcome [15] | Potency [16]

CCCCCCCCC1CCC(=O)O1 (stereo not given)
inactive: outcome [1] | outcome [2] | outcome [3] | Potency [4] | Potency [19] | outcome [5] | Potency [6] | outcome [7] | outcome [8] | Potency [9] | Potency [10] | outcome [18] | max response [11] -1.86% | outcome [12] | outcome [13] | outcome [14] | outcome [15] | Potency [16] | Potency [17]

CC(C)C[C@H](NC(=O)CNC(=O)[C@H](Cc1ccc(O)cc1)NC(=O)[C@H](CO)NC(=O)[C@H](Cc1c[nH]c2ccccc12)NC(=O)[C@H](Cc1cnc[nH]1)NC(=O)[C@@H]1CCC(=O)N1)C(=O)N[C@@H](CCCN=C(N)N)C(=O)N1CCC[C@H]1C(=O)NCC(N)=O (stereo in doubt)
inactive: outcome [1] | outcome [2] | outcome [3] | Potency [4] | outcome [5] | Potency [6] | outcome [7] | outcome [8] | Potency [9] | Potency [10] | max response [11] 12.8% | outcome [12] | outcome [13] | outcome [14] | outcome [15] | Potency [16]

O=S(=O)(O)c1ccc2cc(O)c(S(=O)(=O)O)cc2c1
inactive: outcome [1] | outcome [2] | outcome [3] | Potency [4] | outcome [5] | Potency [6] | outcome [7] | outcome [8] | Potency [9] | outcome [18] | max response [11] -1.21% | outcome [12] | outcome [13] | outcome [14] | outcome [15] | Potency [16] | Potency [17]

C=C(C)C(=O)OCCN(CC)CC
inactive: outcome [1] | outcome [2] | outcome [3] | Potency [4] | outcome [5] | Potency [6] | outcome [7] | outcome [8] | Potency [9] | outcome [18] | max response [11] 2.31% | outcome [12] | outcome [13] | outcome [14] | outcome [15] | Potency [16] | Potency [17]

CC(C)=O
inactive: outcome [1] | outcome [2] | outcome [3] | Potency [4] | outcome [5] | Potency [6] | outcome [7] | outcome [8] | Potency [9] | Potency [10] | max response [11] 0.384% | outcome [13] | outcome [14] | outcome [15] | Potency [16] | Potency [17]

O=C(Nc1ccc(Cl)c(Cl)c1)C1CC1
active: Potency [6] 9.52 µM | Potency [10] 9.52 µM | Potency [11] 8.49 µM
inactive: outcome [1] | outcome [2] | outcome [3] | Potency [4] | activity change, positive = activation [20] -22.3% [at 42.5 µM] | outcome [5] | outcome [7] | outcome [8] | Potency [9] | outcome [18] | outcome [13] | outcome [14] | outcome [15] | Potency [16] | Potency [17]

Cc1[nH]cnc1-c1ccc(Cl)cc1
inactive: outcome [1] | outcome [2] | outcome [3] | Potency [4] | outcome [5] | Potency [6] | outcome [7] | outcome [8] | Potency [9] | Potency [10] | outcome [18] | max response [11] -3.17% | outcome [13] | outcome [14] | outcome [15] | Potency [16] | Potency [17]

CCCOC(=O)C(C)O (stereo not given)
inactive: outcome [1] | outcome [2] | outcome [3] | Potency [4] | outcome [5] | Potency [6] | outcome [7] | outcome [8] | Potency [9] | outcome [18] | max response [11] -7.32% | outcome [12] | outcome [13] | outcome [14] | outcome [15] | Potency [16]

NS(=O)(=O)c1cc2c(cc1Cl)CN(C1CCCCC1)C2=O
inactive: outcome [1] | outcome [2] | outcome [3] | Potency [4] | outcome [5] | outcome [7] | outcome [8] | Potency [9] | outcome [18] | outcome [12] | outcome [13] | outcome [14] | outcome [15] | Potency [16] | Potency [17]
active: Potency [6] 9.52 µM | Potency [10] 10.7 µM | Potency [11] 9.52 µM

O=C1c2cccc3c2[C@H](CCC3)CN1[C@@H]1CN2CCC1CC2
inactive: outcome [1] | outcome [2] | outcome [3] | Potency [4] | Potency [19] | outcome [5] | outcome [7] | outcome [8] | Potency [9] | outcome [12] | outcome [13] | outcome [14] | outcome [15] | Potency [16] | Potency [17]
active: activity change, positive = activation [20] 20.8% [at 42.5 µM] | Potency [11] 6.01 µM

CC(C)OC(=O)CCCCC(=O)OC(C)C
inactive: outcome [1] | outcome [2] | outcome [3] | Potency [4] | outcome [5] | Potency [6] | outcome [7] | outcome [8] | Potency [9] | Potency [10] | outcome [18] | max response [11] 13.3% | outcome [12] | outcome [13] | outcome [14] | outcome [15] | Potency [16] | Potency [17]

CCOc1cc([N+](=O)[O-])c(OCC)cc1N1CCOCC1
inactive: outcome [1] | outcome [2] | outcome [3] | Potency [4] | outcome [5] | outcome [7] | outcome [8] | Potency [9] | outcome [18] | outcome [12] | outcome [13] | outcome [14] | outcome [15] | Potency [16]
active: Potency [6] 15.5 µM | Potency [10] 19.5 µM | Potency [11] 15.5 µM
